Assay results: PubChem BioAssay AID1159580 (chemical genetic matrix, 2015)
In all, about 5,500 compounds went through this assay and about 2,000 (36%) were called active. Not shown: some 18% with an inconclusive outcome. No stated cut-off is given here; in the data, active means normalized growth mostly below about 0.91 (no sharp cut-off); inconclusive means no clear call, values can overlap the other calls; inactive means mostly above about 0.92. The list shows a part of the results.

Assay: chemical genetic growth profiling, strain panel (AID 1159580);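 further: tested at 20 µM; growth read once vehicle control cultures reached saturation at 30 °C; 1 = growth at the plate median or of vehicle wells; lower values mean less growth of the strain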
Conditions: S. cerevisiae deletion strains, growth OD

Measured: normalized growth

CCOC(=O)CC(=O)Nc1scc(C)c1C(=O)OCC
inactive: locus YAL013W, strain DEP1, active compounds read low 0.988 | locus YBR229C, strain ROT2, active compounds read low 0.977 | locus YDL101C, strain DUN1, active compounds read low 0.97 | locus YDL134C, strain PPH21, active compounds read low 0.923 | locus YDR150W, strain NUM1, active compounds read low 0.995 | locus YEL061C, strain CIN8, active compounds read low 0.943 | locus YGR078C, strain PAC10, active compounds read low 0.947 | locus YHR030C, strain SLT2, active compounds read low 0.906 | locus YHR087W, strain rtc3, active compounds read low 0.924 | locus YJL187C, strain SWE1, active compounds read low 0.958 | locus YJR043C, strain POL32, active compounds read low 0.979 | locus YJR075W, strain HOC1, active compounds read low 0.951 | locus YKL190W, strain CNB1, active compounds read low 0.97 | locus YLR039C, strain RIC1, active compounds read low 0.987 | locus YLR058C, strain SHM2 (second series), active compounds read low 0.98 | locus YLR085C, strain ARP6, active compounds read low 0.872 | locus YLR262C, strain YPT6, active compounds read low 0.994 | locus YML094W, strain GIM5, active compounds read low 0.933 | locus YMR219W, strain ESC1, active compounds read low 0.968 | locus YMR263W, strain SAP30, active compounds read low 0.984 | locus YNL128W, strain TEP1, active compounds read low 0.98 | locus YNL153C, strain GIM3, active compounds read low 0.969 | locus YNL298W, strain CLA4 (second series), active compounds read low 0.934 | locus YNL322C, strain KRE1, active compounds read low 0.957 | locus YNR030W, strain Alg12, active compounds read low 0.924 | locus YPL055C, strain LGE1, active compounds read low 0.968 | locus YPL241C, strain CIN2, active compounds read low 0.936 | locus YPR135W, strain CTF4, active compounds read low 1.14
